In assay [1] the target is Glutaminase kidney isoform, mitochondrial (Homo sapiens) (UniProt O94925). Description: qHTS for Inhibitors of Glutaminase (GLS): LOPAC Validation (AID 624146).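 Also: glutamate product detected by oxidase and peroxidase coupled Amplex red fluorescence gain; % is scaled to controls: 0 for no effect and ±100 for the full control effect; nearly all actives have a fitted effect of over 60% in size.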 The method, boiled down: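 Two-point fluorescence kinetic (t0, 30 min RT) for hKGA; glutamate detected via glutamate oxidase–HRP–Amplex Red. Substrate: 1 mM L-glutamine solution; buffer 45 mM KH2PO4, pH 8.2.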
Sequence of Glutaminase kidney isoform, mitochondrial (Homo sapiens) (O94925 whole entry, looked up, canonical isoform): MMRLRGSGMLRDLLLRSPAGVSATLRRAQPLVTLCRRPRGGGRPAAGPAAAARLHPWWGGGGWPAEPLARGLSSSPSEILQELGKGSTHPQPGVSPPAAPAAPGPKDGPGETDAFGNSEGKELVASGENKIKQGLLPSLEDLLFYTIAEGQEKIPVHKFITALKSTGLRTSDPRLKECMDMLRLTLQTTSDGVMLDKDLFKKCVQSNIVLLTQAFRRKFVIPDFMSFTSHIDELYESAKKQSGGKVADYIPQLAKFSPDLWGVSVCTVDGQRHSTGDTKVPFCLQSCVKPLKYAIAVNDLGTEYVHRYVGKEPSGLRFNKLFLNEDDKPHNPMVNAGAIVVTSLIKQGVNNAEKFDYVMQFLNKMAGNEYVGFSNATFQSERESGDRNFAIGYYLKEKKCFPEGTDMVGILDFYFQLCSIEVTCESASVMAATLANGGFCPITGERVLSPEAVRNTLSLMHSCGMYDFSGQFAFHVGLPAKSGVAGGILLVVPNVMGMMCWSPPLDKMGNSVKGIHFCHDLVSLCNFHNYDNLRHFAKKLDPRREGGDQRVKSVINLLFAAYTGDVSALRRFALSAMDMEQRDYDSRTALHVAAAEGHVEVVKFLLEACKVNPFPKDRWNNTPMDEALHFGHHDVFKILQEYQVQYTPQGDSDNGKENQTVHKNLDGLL
In general terms: qHTS replaces the single test concentration by a dilution series.

The nature of assay [2]: qHTS of Trypanosoma Brucei Inhibitors: LOPAC Validation (AID 624147). Also: 0% is about no effect. The procedure, abridged: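 In this concentration-response screen, enzyme-free wells defined baseline while DMSO plates tracked drift. Each reaction combined TbPYK, substrate, compound and 130 uM ADP for 45 min at room temperature. Kinase-Glo Plus luminescence gave the signal.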
Assay [3] concerns the target Glucagon-like peptide 1 receptor (Homo sapiens) (UniProt P43220). Kind of assay: qHTS of GLP-1 Receptor Agonists: LOPAC Validation (AID 624148).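 Also: luminescence from a luciferase reporter switched on by cAMP; 0% is about no effect; higher luminescence signal means agonism.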 The procedure, abridged: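 Agonism scored as increased luciferase luminescence driven by cAMP in HEK293 clones carrying GLP-1R. Cells settled 12 hours, received compound for 4-6 hr at 37 deg C, 5% CO2, and were read after 12 min detection reagent at RT.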

The nature of assay [4]: qHTS of Nrf2 Activators: LOPAC Validation (AID 624149). Also: 0% is about no effect. The procedure, abridged:
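ARE reporter activation measured in AREc32 firefly luciferase cells after 24 hr compound exposure; Steady-Glo luminescence.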

Assay [5] in a line: Cytotoxicity counterscreen for NFkB agonists and antagonists (AID 624476).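 Also: cells exposed to compound for 48 hours.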 Also: potency is read from the fitted curve at half-maximal effect. On the technique in general: Counterscreens check selectivity or assay interference.
A short description of assay [6]: qHTS Assay for Identification of Small Molecule Agonists for NFkB Signaling Pathway. (AID 624478).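 Also: compounds tested together with TNF alpha at its EC50 of 10 pM; 0% is about no effect.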 The procedure, abridged: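 Cells carrying an NFkB response element-driven beta-lactamase gene are co-treated with compound and 10 pM TNF alpha for 5 h, and reporter activity is then read as 460 and 530 nm fluorescence.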
A short description of assay [7]: qHTS Assay for Identification of Small Molecule Antagonists for NFkB Signaling Pathway. (AID 624479; calls by dose curve;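 also: pathway stimulated with TNF alpha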; also: potency is read from the fitted curve at half-maximal effect).
Assay [8] can be described thus: Cell Proliferation Assay against the TMD8 Cell Line (AID 651645).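 Also: cells exposed to compound for 48 h before reading.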 The note with it: TMD8 DLBCL cell line proliferation/viability; at 46.1 µM (top of the series) unless noted. The method, boiled down: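 Luminescent ATP read-out (CellTiter-Glo, 15 min RT) after 48 h compound exposure of log-growing TMD8 cells at 37C; percent activity scaled between DMSO as 100% and 9.2 uM bortezomib final as 0%.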

Assay [9] in a line: Cell Proliferation Assay against the HBL1 Cell Line (AID 651646).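 Also: cells exposed to compound for 48 h before reading.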 The note with it: HBL1 DLBCL cells; at 46.1 µM (top of the series) unless noted. The procedure, abridged:
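Luminescent ATP read-out (CellTiter-Glo) after 48 h compound exposure of HBL1 cells at 37 °C; percent activity was scaled between DMSO as 100% and 9.2 uM bortezomib (final) as 0%.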

Assay [10] has as its target Luciferin 4-monooxygenase (Photinus pyralis) (UniProt P08659). Kind of assay: Biochemical firefly luciferase enzyme assay for NPC (AID 624030).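 Also: purified P. pyralis luciferase at 10 nM with luciferin and ATP substrate; 0% = DMSO and -100% = full luciferase inhibition by PTC124 control; nearly all actives have a fitted effect of over 70% in size.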 The method, boiled down:
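Direct inhibition of firefly luciferase enzyme (10 nM final, 50 mM Tris Acetate) assessed by luminescence within 5 minutes. Percent activity scaled between DMSO and PTC124 positive control, with concentration-effect curves classified by fit quality and response.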

A short description of assay [11]: S16 Schwann cell viability assay (CellTiter-Glo assay) (AID 624031). Also: nearly all actives have a fitted effect of over 70% in size. Also: potency is read from the fitted curve at half-maximal effect. The procedure, abridged:
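Native S16 Schwann cells (rat), serum-containing medium, overnight attachment then 24 h drug exposure at 37 °C/5% CO2. CellTiter-Glo ATP signal; normalized to cell-free and vehicle wells.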
For orientation: Cellular ATP, detected with luciferase, serves as a proxy for viable cell number.

Assay [12] is described as follows: S16 Schwann cell PMP22 intronic element beta-lactamase assay (AID 624044; calls by dose curve;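 also: 0% = DMSO and -100% = potassium clavulanate positive control; nearly all actives have a fitted effect of over 15% in size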). The procedure, abridged: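 Rat S16 Schwann cells with beta-Lac driven by a PMP22 intronic element, compound-treated 24 h at 37 °C. LiveBLAzer FRET B/G read: 460 nm normalized to potassium clavulanate vs DMSO; 535 nm FRET as viability; concentration-effect curves classified.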
Assay [13] deals with Voltage-gated inwardly rectifying potassium channel KCNH2 (Homo sapiens) (UniProt Q12809). Kind of assay: qHTS Assay for Small Molecule Inhibitors of the Human hERG Channel Activity (AID 588834).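 Also: top concentration of the series differs between compounds; % is scaled to controls: 0 for no effect and ±100 for the full control effect; lower thallium flux fluorescence means stronger hERG block; nearly all actives have a fitted effect of over 50% in size.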 The procedure, abridged: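 Concentration-response qHTS measuring drop in thallium-sensitive dye signal. U2OS cells carrying BacMam hERG; compound exposure ~10 min, then stimulation buffer and 2 min read at 1 sec intervals.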
Sequence of Voltage-gated inwardly rectifying potassium channel KCNH2 (Homo sapiens) (Q12809 whole entry, looked up): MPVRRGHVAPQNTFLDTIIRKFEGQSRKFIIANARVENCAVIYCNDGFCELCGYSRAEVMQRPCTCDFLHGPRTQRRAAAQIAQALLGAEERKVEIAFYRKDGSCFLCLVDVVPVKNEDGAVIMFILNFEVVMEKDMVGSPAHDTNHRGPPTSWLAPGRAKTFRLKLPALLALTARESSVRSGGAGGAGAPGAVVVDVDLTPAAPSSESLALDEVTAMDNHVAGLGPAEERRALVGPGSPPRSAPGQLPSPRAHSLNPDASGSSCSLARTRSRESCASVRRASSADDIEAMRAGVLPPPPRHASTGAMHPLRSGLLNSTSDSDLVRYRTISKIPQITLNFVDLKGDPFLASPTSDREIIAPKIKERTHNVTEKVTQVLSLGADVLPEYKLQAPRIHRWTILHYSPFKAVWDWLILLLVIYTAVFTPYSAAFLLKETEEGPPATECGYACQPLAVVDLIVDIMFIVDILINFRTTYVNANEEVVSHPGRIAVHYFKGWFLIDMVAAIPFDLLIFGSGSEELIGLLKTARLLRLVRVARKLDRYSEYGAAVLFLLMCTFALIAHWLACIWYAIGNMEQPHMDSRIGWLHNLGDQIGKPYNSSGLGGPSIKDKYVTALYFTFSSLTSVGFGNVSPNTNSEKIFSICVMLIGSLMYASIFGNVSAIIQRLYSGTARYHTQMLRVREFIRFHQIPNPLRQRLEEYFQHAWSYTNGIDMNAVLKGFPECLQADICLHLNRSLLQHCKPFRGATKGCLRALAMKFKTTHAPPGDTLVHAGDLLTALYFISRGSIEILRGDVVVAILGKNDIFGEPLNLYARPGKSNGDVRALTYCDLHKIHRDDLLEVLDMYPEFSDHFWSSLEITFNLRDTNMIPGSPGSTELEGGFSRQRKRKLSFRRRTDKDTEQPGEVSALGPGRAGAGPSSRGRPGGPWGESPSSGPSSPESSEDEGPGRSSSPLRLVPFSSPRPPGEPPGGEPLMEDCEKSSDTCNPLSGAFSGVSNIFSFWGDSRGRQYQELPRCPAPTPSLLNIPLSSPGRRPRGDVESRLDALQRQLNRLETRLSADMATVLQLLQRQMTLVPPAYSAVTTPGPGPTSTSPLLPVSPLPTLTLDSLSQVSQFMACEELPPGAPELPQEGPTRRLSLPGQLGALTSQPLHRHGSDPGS

The nature of assay [14]: Cell Proliferation Assay against the TMD8 Cell Line (Caspase readout at 8 hrs) (AID 651713). Also: potency is read from the fitted curve at half-maximal effect. The procedure, abridged: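 Percent activity derived from Caspase-Glo signal, DMSO set to 0% and bortezomib (9.2 uM final) to 100%. TMD8 cells were exposed to compound for 8 h in RPMI with 5% FBS.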

Inconclusive results are not listed. Activity calls are given as the source filed them. Unless noted, calls follow the shape of the dose curve; as a rule, active = well fitted curve in the direction sought with a large enough effect; inconclusive = small, poorly fitted or top-dose-only effect, or another doubt; inactive = no such curve, though single readings can be large; an effect the other way counts as inactive or inconclusive.

Sequence of Glucagon-like peptide 1 receptor (Homo sapiens) (P43220 whole entry, looked up): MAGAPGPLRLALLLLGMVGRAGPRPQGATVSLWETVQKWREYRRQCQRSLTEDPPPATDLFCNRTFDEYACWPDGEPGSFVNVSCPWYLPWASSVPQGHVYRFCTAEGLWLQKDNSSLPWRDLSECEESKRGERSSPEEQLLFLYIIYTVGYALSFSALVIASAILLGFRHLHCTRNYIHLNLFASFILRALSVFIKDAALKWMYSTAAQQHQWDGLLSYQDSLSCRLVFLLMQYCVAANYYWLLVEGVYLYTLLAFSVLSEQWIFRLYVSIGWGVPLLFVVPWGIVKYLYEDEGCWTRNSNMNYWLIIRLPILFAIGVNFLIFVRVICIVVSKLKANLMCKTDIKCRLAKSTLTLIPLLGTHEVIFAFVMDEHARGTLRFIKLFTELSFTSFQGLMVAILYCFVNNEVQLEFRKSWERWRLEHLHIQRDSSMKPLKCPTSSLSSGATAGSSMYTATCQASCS
Sequence of Luciferin 4-monooxygenase (Photinus pyralis) (P08659 whole entry, looked up): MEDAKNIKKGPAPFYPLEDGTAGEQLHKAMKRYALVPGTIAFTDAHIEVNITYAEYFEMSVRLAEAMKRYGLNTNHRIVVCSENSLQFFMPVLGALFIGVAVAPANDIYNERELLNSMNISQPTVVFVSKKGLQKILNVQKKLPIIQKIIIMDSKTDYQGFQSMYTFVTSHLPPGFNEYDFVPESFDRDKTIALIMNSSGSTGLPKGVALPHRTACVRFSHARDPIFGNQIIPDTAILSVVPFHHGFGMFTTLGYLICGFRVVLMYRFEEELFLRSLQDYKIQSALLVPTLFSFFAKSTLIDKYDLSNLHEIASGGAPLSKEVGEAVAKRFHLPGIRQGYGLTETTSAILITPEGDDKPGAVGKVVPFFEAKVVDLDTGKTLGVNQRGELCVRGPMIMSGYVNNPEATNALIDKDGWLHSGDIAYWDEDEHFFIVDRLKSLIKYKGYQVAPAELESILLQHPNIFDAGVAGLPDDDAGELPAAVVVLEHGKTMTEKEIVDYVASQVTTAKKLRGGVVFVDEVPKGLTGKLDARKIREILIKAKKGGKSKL

`Clc1ccc(C(c2ccc(Cl)cc2)n2cc[n+](CC(OCc3ccc(Cl)cc3Cl)c3ccc(Cl)cc3Cl)c2)cc1` (centres undefined): the Potency result in assay [1] is “inactive”. The call in assay [2], in assay [3] and in assay [4] was inactive.
In the case of `COc1ncc(-c2ccc3nccc(-c4ccnnc4)c3c2)cc1NS(=O)(=O)c1ccc(F)cc1F`, the results for the Potency in assay [5] and in assay [7] were 1.05 µM (active) and 11.9 µM (active), respectively. Also, in assay [6], the molecule was called inactive. In addition, the viability (% of control) in assay [8] was 1.53%. Further, the viability, percent of control in assay [9] worked out at 4.41%.
Take `CC(C)(C)c1ccc(C(O)CCCN2CCC(C(O)(c3ccccc3)c3ccccc3)CC2)cc1` (centres undefined): the Potency result in assay [10] and in assay [1] was “inactive” in each case. Besides, the Potency in assay [11] was 16.1 µM (active). Further, the call in assay [2] and in [3] was inactive.
With `COCCCCC(=NOCCN)c1ccc(C(F)(F)F)cc1`, the Potency entry in [10] and in assay [12] was “inactive” each time.
For `CN(C)Cc1ccc(-c2nc3cccc4c3n2CCNC4=O)cc1`, the Potency entry in assay [5] is “inactive”. The result in assay [6] was inactive. The Potency in assay [7] is 23.7 µM (active). Further, in [8], the viability (% of control) is 17%. In assay [9], the viability, percent of control was 60.9%.
Take `Cc1nc(N)sc1-c1ccnc(Nc2ccc(N3CCOCC3)cc2)n1`: the Potency result in assay [5] was “inactive”. In assay [6], the molecule was classed as inactive. In addition, the Potency in [7] was 2.66 µM (active). The viability (% of control) in assay [8] was determined as 4.33%. The viability, percent of control in [9] stood at 24.4%.
Take `O=C(NCCN1CCOCC1)c1ccc(Cl)cc1`: the Potency result in assay [13], in assay [10] and in assay [1] was “inactive” throughout. Further, the call in assay [2], in assay [3] and in [4] was inactive.
With `NCCS`, the Potency entry in assay [13], in [10], in assay [11] and in assay [1] was “inactive” throughout. Further, the result in assay [2], in [3] and in assay [4] was inactive.
As to `CCN(CC)CCNC(=O)c1ccc(N)cc1`, the Potency entry in assay [10], in assay [11] and in [1] was “inactive” throughout. The result in assay [2] and in [4] was inactive.
For the molecule `COc1cc(N2CCC(N3CCN(C)CC3)CC2)ccc1Nc1ncc(Cl)c(Nc2ccccc2S(=O)(=O)C(C)C)n1`, the results for the Potency in assay [5], in [7] and in assay [14] were 2.09 µM (active), 11.9 µM (active) and 23.5 µM (active), respectively. Moreover, in assay [6], the outcome was inactive. Besides, the viability (% of control) in assay [8] was determined as 3.22%. The viability, percent of control in assay [9] amounted to 3.91%.
Take `CC(=O)N(C)C1(c2ccccc2)CCN(CCC[C@]2(c3ccc(Cl)c(Cl)c3)CCCN(C(=O)c3ccccc3)C2)CC1`: the Potency in assay [5] is 23.5 µM (active). Moreover, the molecule was classed as inactive in [6]. The viability (% of control) in assay [8] turned out to be 1.74%. Besides, the viability, percent of control in [9] was 1.69%.
Turning to `CCOc1ccc(Nc2nc(-c3c(C)nc4ccccn34)cs2)cc1`, the result in assay [6] was inactive. Also, in assay [8], the viability (% of control) came out at 5.58%. In addition, the viability, percent of control in assay [9] was determined as 14.7%.
As to `O=C(N[C@@H](c1ccccc1)[C@@H]1CCCCN1)c1cccc(C(F)(F)F)c1Cl`, the Potency entry in assay [5], in assay [7] and in [14] was “inactive” each time. The call in assay [6] was inactive. The viability (% of control) in assay [8] came to 74.3%. In addition, the viability, percent of control in assay [9] came out at 28.1%.
As for `OC[C@H]1O[C@@H](n2cnc3c2NC=NC[C@@H]3O)C[C@H]1O`, the Potency result in [5], in assay [7] and in assay [14] was “inactive” throughout. The outcome in assay [6] was inactive. Also, the viability (% of control) in assay [8] is 95.3%. The viability, percent of control in [9] stood at 105%.

These data come from PubChem BioAssay (NCATS).
